Drawing on PubChem BioAssay, this text covers z-score for 36 compounds.

The assay is described as follows: calcein-AM signal in unstimulated myeloma cells – cell-based, calcein-AM fluorescence, 48 h, PK04 Diversity Set, profiling panel (AID 1166).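 Also: cells grown under basal conditions without added stimulus; test concentration not given here.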 As to conditions: RPMI8226 myeloma viability, higher = more signal.
In the case of `COC(=O)[C@@]1(Cc2ccc(OC)cc2)[C@H]2c3cc(C(=O)N(C)C)n(Cc4ccc(C)o4)c3C[C@H]2CN1C(=O)c1ccccc1`, the z-score is -0.744.

As for `CCCCCN1CC=CC23O[C@@H]4/C=C\CCC(C)OC(=O)C4[C@H]2C(=O)N(C(CO)C(C)C)[C@@H]3C1=O` (stereo partly specified), the z-score was 0.216.

For `CCOC(=O)C[C@H]1[C@H](OC(=O)c2ccccc2-c2ccccc2)[C@@H](NC(=O)c2ccc3ccccc3n2)c2cc(OCCCO)ccc2N1C(=O)Cc1ccc(OC)cc1`, the z-score is -0.826.

In the case of `O=C1OCCC/C=C\[C@H]2OC34C=CCN(c5ccc6ccccc6c5)C(=O)[C@H]3N(CCO)C(=O)[C@@H]4C12` (stereo partly specified), the z-score is -0.205.

On to `O=C1N(Cc2ccccc2)c2ccccc2C[C@]12N=C(c1ccc(OCCCO)cc1)O[C@@H]2c1ccccc1`, for which the z-score is -3.88.

`O[C@@H](Cc1ccccc1)[C@@H](/C=C/C1CC1)N(CC#Cc1ccccc1)Cc1ccccc1Br`: the z-score is -0.353.

For the compound `O=C(C1N=C(c2ccc(OCCCO)cc2)N(c2ccccc2)O1)N1CCCCC1` (stereo unspecified), the z-score was 0.609.

Consider `CC(C)[Si]1(C(C)C)OCc2cc(-c3ccc(-c4ccc(Cl)c(Cl)c4)o3)nc(-c3ccccc3)c21`, for which the z-score is -1.8.

For the compound `COc1ccc([Si](C)(C)[C@@H]2[C@@H](CCO)O[C@]3(C(=O)N(Cc4ccccc4)c4ccc(NC(=O)[C@H](C)O)cc43)[C@H]2C)cc1`, the z-score is -4.3.

In the case of `COc1cc(NN2C(C(O)c3ccc(N(C)C)cc3)C=CC3C(=O)N(c4ccccc4)C(=O)C32)cc(OC)c1OC` (stereo unspecified), the z-score was -0.889.

`Cn1cccc1C(O)C1C=CC2C(=O)N(c3ccccc3)C(=O)C2N1Nc1ccccc1` (stereo unspecified): the z-score was -0.244.

For the compound `CCOC(=O)C=Cc1cccc(C)c1O`, the z-score is -0.731.

On to `COC(=O)C1=CC(CCCO)=CC(c2cccs2)N(Cc2cccc(OC(F)(F)F)c2)C=C1C(=O)OC` (stereo unspecified), for which the z-score was -3.76.

On to `[N-]=[N+]=Nc1ccccc1[C@@H]1OC(c2ccc(OCCCO)cc2)=N[C@]1(Cc1ccccc1)C(=O)N1CCCCC1`, for which the z-score is -4.32.

For `C=CCNC(=O)[C@@H]1[C@H]2C(=O)O[C@H](c3ccccc3)[C@H](c3ccccc3)N2[C@H](c2ccc(O)cc2)[C@@]12C(=O)N(C(=O)OCCOC)c1ccc(C#CC3=CCCCC3)cc12`, the z-score was -3.66.

`CCOC(=O)C[C@H]1[C@H](OC(=O)c2cc3ccccc3oc2=O)[C@@H](NC(=O)CC(C)C)c2cc(OCCCO)ccc2N1C(=O)c1ccc2ccccc2n1`: the z-score is 0.156.

For `NCCCCCNC(=O)[C@@H]1C[C@@H]2C(=O)N[C@@H](CCCCN)C(=O)N2[C@@H]1c1ccc(O)cc1`, the z-score is -0.0496.

`CC(C)C(CO)N1C(=O)[C@@H]2C3C(=O)OCCC/C=C\[C@H]3OC23C=CCN(Cn2nnc4ccccc42)C(=O)[C@@H]13` (stereo partly specified): the z-score was -0.224.

For the compound `[N-]=[N+]=NCc1ccccc1C[C@@]1(C(N)=O)N=C(c2ccc(OCCCO)cc2)O[C@@H]1c1ccccc1`, the z-score was -2.88.

Take `CCOC(=O)C[C@H]1[C@H](OC(=O)c2ccc(C(=O)c3ccccc3)cc2)[C@@H](NC(=O)CC(C)C)c2cc(OCCCO)ccc2N1C(=O)c1ccccc1`: the z-score was -1.11.

In the case of `CC(C)[Si](C#C[Si](C(C)C)(C(C)C)C(C)C)(O[C@H](c1ccccc1)c1cn(Cc2ccccc2)nn1)C(C)C`, the z-score is 0.798.

Turning to `COC(=O)C/C=C/C[C@]1(O)C(=O)N(C)c2ccccc21`, the z-score was -0.419.

Take `CN1C(=O)C2C=CC(C(O)c3cccn3C)N(Nc3ccc([N+](=O)[O-])cc3[N+](=O)[O-])C2C1=O` (stereo unspecified): the z-score is 0.16.

Consider `C=CCN1Cc2ccccc2[C@@H]2OC(c3ccc(OCCCO)cc3)=N[C@]2(CC=C)C1=O`, for which the z-score is -2.83.

`CCCC=C(CCC)[C@@H](NP(=O)(c1ccccc1)c1ccccc1)c1ccc(-c2ccccc2)cc1`: the z-score is -2.96.

Turning to `C=C(COC)C(=O)CC[C@@H](OC(C)=O)c1cccc(OCCO)c1`, the z-score was -0.496.

For `CCOC(=O)C1=CC[C@@H](c2ccccc2F)N(S(=O)(=O)c2ccc(C)cc2)[C@H]1c1ccccc1`, the z-score is -0.413.

On to `O=C1O[C@H](c2ccccc2)[C@H](c2ccccc2)N2[C@H]1[C@@H](C(=O)O)[C@]1(C(=O)Nc3ccc(C#CCCO)cc31)[C@H]2c1ccccc1OCCO`, for which the z-score was -0.353.

For the compound `COc1cc2c(cc1O)C(C1CC1)N(C)CC2` (stereo unspecified), the z-score was -0.393.

In the case of `COC(=O)[C@@]1(Cc2ccc(OC)cc2)[C@H]2c3cc(C(=O)N4CCCC4)n(CCO)c3C[C@H]2CN1C(=O)c1ccccc1`, the z-score is -0.974.

As to `[N-]=[N+]=Nc1ccccc1C[C@]1(C(=O)N2CCOCC2)COC(c2ccc(OCCCO)cc2)=N1`, the z-score is -0.314.

As to `O=C1C2C=CC(C(O)c3ccco3)N(Nc3ccccc3F)C2C(=O)N1c1ccccc1` (stereo unspecified), the z-score was 0.243.

With `CCCCCN1CC=CC23O[C@@H]4/C=C\CCCOC(=O)C4[C@H]2C(=O)N(C(C)CO)[C@@H]3C1=O` (stereo partly specified), the z-score was 0.15.

In the case of `COC(=O)c1c(CC[C@@H](CO)NC(=O)N2CCC[C@H]2Cn2cc(C3(O)CCCCC3)nn2)oc(C(C)=O)c1C(=O)OC`, the z-score was 0.577.

Consider `CCCCNC(=O)c1ccc(C#CC(C)(C)C)c(OC(C)=O)c1`, for which the z-score was -1.37.

For `COc1ccccc1CN1C(=O)c2ccccc2[C@](Cc2ccccc2I)(C(=O)O)[C@@H]1c1ccc(CO)cc1`, the z-score is -1.7.
